# ChEMBL document CHEMBL3433997, “St. Jude Leishmania screening dataset” (2016)
# Experiments:
# Assay type in all cases: functional
# [1] = biological target: Solute carrier family 2, facilitated glucose transporter member 1 (Homo sapiens) (UniProt P11166); test: ST_JUDE_LEISH: Cytotoxicity at 2uM final concentration against transgenic Leishmania Mexicana promastigotes LmGLUT1 that are glucose transport deficient and complemented with the human glucose transporter GLUT1. Activity is measured by DNA content using SYBR green in vitro
# Chain of Solute carrier family 2, facilitated glucose transporter member 1 (Homo sapiens) (P11166 whole entry): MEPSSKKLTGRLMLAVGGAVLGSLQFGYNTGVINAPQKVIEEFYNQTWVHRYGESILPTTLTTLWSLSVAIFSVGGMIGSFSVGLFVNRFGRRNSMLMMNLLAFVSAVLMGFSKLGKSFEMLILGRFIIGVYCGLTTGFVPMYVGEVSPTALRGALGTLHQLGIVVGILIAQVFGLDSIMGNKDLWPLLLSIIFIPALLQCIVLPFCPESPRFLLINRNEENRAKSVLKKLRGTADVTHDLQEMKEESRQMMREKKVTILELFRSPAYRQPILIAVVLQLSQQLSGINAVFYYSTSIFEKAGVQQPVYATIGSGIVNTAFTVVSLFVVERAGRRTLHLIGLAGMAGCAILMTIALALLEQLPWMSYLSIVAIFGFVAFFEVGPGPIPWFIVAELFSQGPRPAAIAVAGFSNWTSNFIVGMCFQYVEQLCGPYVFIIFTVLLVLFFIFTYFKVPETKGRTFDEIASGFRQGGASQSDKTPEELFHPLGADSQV
# [2] = biological target: Hexose transporter 1 (Plasmodium falciparum) (UniProt O97467); test: ST_JUDE_LEISH: Cytotoxicity at 2uM final concentration against transgenic Leishmania Mexicana promastigotes LmPfHT that are glucose transport deficient and complemented with the Plasmodium falciparum hexose transporter. Activity is measured by DNA content using SYBR green in vitro
# [3] = biological target: Glucose transporter (Leishmania mexicana) (UniProt O61059); test: ST_JUDE_LEISH: Cytotoxicity at 2uM final concentration against transgenic Leishmania Mexicana promastigotes LmGT2 that are glucose transport deficient and complemented with the L. Mexicana glucose transporter 2. Activity is measured by DNA content using SYBR green in vitro
Compound,inhibition [1] [%],inhibition [2] [%],inhibition [3] [%]
Cc1ccc(Nc2nccc(Nc3ccc4c(c3)nc(Nc3cc(C(C)(C)C)on3)n4C)n2)cc1S(C)(=O)=O,3.26,5.38,-1.41
Cc1cc(C(F)(F)F)n2nc(C3CCN(Cc4cc(C)c(O)c(C)c4)C3)cc2n1 (configuration not stated),4.53,3.54,-0.59
CC1(C)N=C(N)N=C(N)N1OCc1cccc2c1ccc1ccccc12,0.96,2.76,0.32
O=C(O)c1ccc(NC(=O)C2CC(=O)N(Cc3ccc(Cl)cc3)C(=Nc3ccc(Cl)cc3)S2)cc1 (configuration not stated),2.23,2.86,1.01
CC(C)(CN)c1nc(-c2ccc(Cl)c(O)c2)c(-c2ccncc2)[nH]1,-2.49,0.02,1.18
CCCCCN1C(=O)C(c2ccccc2)(c2ccccc2)N=C1N,4.32,2.96,4.92
COc1ccc(CCCCN2C(=O)C(c3ccccc3)(c3ccccc3)N=C2N)cc1,3.36,4.05,0.32
CCCNc1ccc(-c2cc(C(N)=O)c3[nH]cc(C4CCN(S(=O)(=O)CC)CC4)c3c2)cn1,3.86,6.54,3.64
COc1cc(C(=O)Nc2cccc(-c3nc4ccccc4[nH]3)c2)ccc1OC(C)=O,-0.73,2.19,0.31
N#Cc1ccc(-c2ccc(C(=O)NCCCCN3CCC(c4ccc5c(c4OCc4ccncc4)CCCC5)CC3)cc2)cc1,0.21,3.1,1.26
CC(C)(C)OC(=O)Cn1cnc2cc(NC(=O)c3cc([N+](=O)[O-])cc([N+](=O)[O-])c3)ccc21,3.13,4.11,3.89
CC(Nc1ccnc2cc(Cl)ccc12)c1ccc(S(N)(=O)=O)cc1 (configuration not stated),-1.53,1.3,2.92
Nc1nc(N)c2c(ccc3c2ccn3Cc2ccc(OCc3ccccc3)cc2)n1,2.4,-1.46,-0.6
Cc1cnc(C(=O)Nc2cccc(-c3ccc(-c4nc5cc(C(F)(F)F)ccc5[nH]4)s3)c2)cn1,8.07,5.21,6.71
COc1cc(C(F)(F)F)nc2c(CNCCCNc3cc(=O)c4ccccc4[nH]3)scc12,0.84,0.13,0.55
O=C(Nc1ccc2c(c1)CCN2C1CCN(Cc2csc3ccccc23)C1)c1ccco1 (configuration not stated),2.05,2.08,1.45
CN(C)CCN1CCN(CCCN2c3ccccc3Sc3ccc(C(F)(F)F)cc32)CC1,3.37,3.77,3.66

Compound,inhibition [1] [%],inhibition [2] [%],inhibition [3] [%]
COc1ccc(CNCc2ccccc2)cc1-c1ccc(S(=O)(=O)NCCN2CCCC2)cc1,2.89,1.76,-2.76
O=c1[nH]c2c(cc1CNC1CCCCC1)c(-c1cccc(F)c1)nn2-c1ccccc1,1.69,0.38,-3.71
CCc1cc(-c2n[nH]c(C(F)(F)F)c2-c2ccccc2)c(O)cc1OC,2.03,1.54,2.44
CCCCCCCCCC(=O)NCC1CC(Br)=NO1 (configuration not stated),-2,-0.61,-1.46
Cc1nc(C)c(-c2ccc(Oc3ccc(Cl)cc3)c(Cl)c2)c(O)c1Br,2.21,3.03,1.91
CC(C)CNCc1cccc(-c2ccccc2CN(C(=O)NCCc2ccccc2)C2CCN(Cc3ccccc3)CC2)c1,13.1,11.4,8.25
Cc1cc(CN2CC[C@H](NC(=O)c3ccc(Cl)c(Cl)c3)C2)ccc1OCCN1CCNCC1,-0.62,0.59,0.3
COc1ccc(OCCn2cc(C(=O)c3ccco3)c3ccccc32)cc1,3.1,1.5,2.42
CCN(CC)CC#Cc1ccc2[nH]c(C)c(Cl)c(=O)c2c1,3.66,3.51,4.12
COc1ccc(NC(=O)[C@H](CC(C)C)Nc2cc(C)nc(NCCc3ccccc3)n2)cc1,3.57,3.69,1.94
COc1cc(Cc2cnc(N)nc2N)cc(OCCCCc2nnn[nH]2)c1OC,-0.47,1.16,-0.95
COc1ccc(Nc2ccnc3cc(-c4ccccn4)ccc23)cc1OC,1.2,0.73,-0.54
Cc1nc2nc(N)nc(N)c2c(C)c1Cc1cccc(C(F)(F)F)c1,-1.41,-2.48,-2.32
Nc1ncc(-c2ccc3ncccc3c2)c(N)n1,0.18,0.97,1.18
COc1cc(-c2nc(-c3ccccc3)c(-c3ccccc3)[nH]2)ccc1OCCN(C)C,1.69,1.4,0.91
FC(F)(F)c1ccc2[nH]c(-c3ccc(-c4cccc(CNCCc5ccncc5)c4)s3)nc2c1,0.52,1.67,5.33
CC1(C)N=C(NC(=O)c2ccc([N+](=O)[O-])cc2)N=C(N)N1OCc1ccc2ccccc2c1,3.85,4.18,-0.07
